{"source": "ChEMBL document CHEMBL3988442", "about": "“University of Dundee, Small-Polar-MMV Screening Library” (2021)", "key": {"[1]": {"target": "T1, Aspartate--tRNA(Asp/Asn) ligase (Mycobacterium tuberculosis (strain ATCC 25618 / H37Rv)) (UniProt P9WFW3)", "T1 sequence (whole entry)": "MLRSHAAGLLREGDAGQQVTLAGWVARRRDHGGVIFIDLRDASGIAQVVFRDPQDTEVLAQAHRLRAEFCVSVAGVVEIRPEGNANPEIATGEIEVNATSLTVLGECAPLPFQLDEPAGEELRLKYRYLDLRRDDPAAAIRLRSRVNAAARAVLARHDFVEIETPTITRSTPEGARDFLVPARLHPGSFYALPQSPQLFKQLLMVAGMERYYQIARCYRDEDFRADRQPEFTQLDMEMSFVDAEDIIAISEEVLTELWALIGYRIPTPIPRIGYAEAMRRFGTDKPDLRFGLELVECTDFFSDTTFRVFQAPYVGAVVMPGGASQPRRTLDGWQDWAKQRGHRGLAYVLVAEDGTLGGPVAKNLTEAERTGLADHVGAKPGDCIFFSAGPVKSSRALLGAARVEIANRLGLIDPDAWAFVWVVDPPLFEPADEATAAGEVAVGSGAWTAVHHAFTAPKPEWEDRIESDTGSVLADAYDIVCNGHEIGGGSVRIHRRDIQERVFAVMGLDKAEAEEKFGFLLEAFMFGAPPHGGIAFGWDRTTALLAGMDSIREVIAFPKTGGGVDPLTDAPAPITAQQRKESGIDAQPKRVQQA", "experiment": "Assay for Asp RNA synthetase-1 from Mycobacterium tuberculosis", "type": "functional", "parameters": "scale not given: direction of the effect not stated beside the values", "settings": "30 µM"}, "[2]": {"target": "Shiga toxin 2 (Escherichia coli O157:H7) (UniProt P09385+P09386)", "experiment": "E. coli 0.157:H7 Shiga Toxin SOP - stx2 screening assay", "type": "functional", "parameters": "scale not given: direction of the effect not stated beside the values", "settings": "30 µM"}}, "data": [{"smiles": "CCc1n[nH]c(C2CN(C(=O)Cn3ccccc3=O)CCO2)n1", "note": "(centres undefined)", "values": [{"measurement": "Percent Effect", "setting": "[1]", "value": 0.8, "unit": "%"}, {"measurement": "Percent Effect", "setting": "[2]", "value": -58, "unit": "%"}]}, {"smiles": "c1cc(CN2CCN(Cc3cscn3)CC2)cs1", "values": [{"measurement": "Percent Effect", "setting": "[1]", "value": 1.38, "unit": "%"}, {"measurement": "Percent Effect", "setting": "[2]", "value": 26.6, "unit": "%"}]}, {"smiles": "CN(C)[C@H]1CCCCN(C(=O)CCc2csc(N)n2)C1", "values": [{"measurement": "Percent Effect", "setting": "[1]", "value": -1.18, "unit": "%"}, {"measurement": "Percent Effect", "setting": "[2]", "value": 3.47, "unit": "%"}]}, {"smiles": "O=C(O)[C@@H]1CN(C(=O)c2cc(C3CC3)n[nH]2)C[C@H]1c1cccc(F)c1", "values": [{"measurement": "Percent Effect", "setting": "[1]", "value": -3.42, "unit": "%"}, {"measurement": "Percent Effect", "setting": "[2]", "value": -8.72, "unit": "%"}]}, {"smiles": "COc1cc(CNCc2c(C)nn(C)c2N(C)C)ccc1C", "values": [{"measurement": "Percent Effect", "setting": "[1]", "value": -3.09, "unit": "%"}, {"measurement": "Percent Effect", "setting": "[2]", "value": 9.03, "unit": "%"}]}, {"smiles": "CC(C)Oc1ccccc1C1CC(=O)Nc2c1cnn2C", "note": "(centres undefined)", "values": [{"measurement": "Percent Effect", "setting": "[1]", "value": 2.79, "unit": "%"}, {"measurement": "Percent Effect", "setting": "[2]", "value": -6.39, "unit": "%"}]}, {"smiles": "NC(=O)c1cc(NC(=O)NCCc2cc(F)cc(F)c2)ccc1F", "values": [{"measurement": "Percent Effect", "setting": "[1]", "value": 4.79, "unit": "%"}, {"measurement": "Percent Effect", "setting": "[2]", "value": -82, "unit": "%"}]}, {"smiles": "CCc1n[nH]c(C2CN(C(=O)CCc3cccs3)CCO2)n1", "note": "(centres undefined)", "values": [{"measurement": "Percent Effect", "setting": "[1]", "value": -2.02, "unit": "%"}, {"measurement": "Percent Effect", "setting": "[2]", "value": -49.5, "unit": "%"}]}, {"smiles": "Cc1nc(C)c(C(=O)NCCNC(=O)c2ccc(F)cc2F)s1", "values": [{"measurement": "Percent Effect", "setting": "[1]", "value": -2.04, "unit": "%"}, {"measurement": "Percent Effect", "setting": "[2]", "value": -16, "unit": "%"}]}, {"smiles": "OCC1CCCN1c1cc(N2CCC(OC3CCCC3)CC2)ncn1", "note": "(centres undefined)", "values": [{"measurement": "Percent Effect", "setting": "[1]", "value": -1.79, "unit": "%"}, {"measurement": "Percent Effect", "setting": "[2]", "value": 7.55, "unit": "%"}]}, {"smiles": "Cc1ccc(CN2CCC(F)(F)C3(CCN(c4cnccn4)C3)C2)o1", "note": "(centres undefined)", "values": [{"measurement": "Percent Effect", "setting": "[1]", "value": 5.56, "unit": "%"}, {"measurement": "Percent Effect", "setting": "[2]", "value": -6.62, "unit": "%"}]}, {"smiles": "CCOCC1CN(S(C)(=O)=O)Cc2ncn(CC3CC3)c21", "note": "(centres undefined)", "values": [{"measurement": "Percent Effect", "setting": "[1]", "value": -0.663, "unit": "%"}, {"measurement": "Percent Effect", "setting": "[2]", "value": -6.21, "unit": "%"}]}, {"smiles": "Cc1nnc(NCc2cccnc2N(C)C)c(C#N)c1C", "values": [{"measurement": "Percent Effect", "setting": "[1]", "value": 0.728, "unit": "%"}, {"measurement": "Percent Effect", "setting": "[2]", "value": 0.124, "unit": "%"}]}, {"smiles": "Cc1nn(C)c(C)c1C1CCCN1C(=O)CCCn1cccn1", "note": "(centres undefined)", "values": [{"measurement": "Percent Effect", "setting": "[1]", "value": -2.95, "unit": "%"}, {"measurement": "Percent Effect", "setting": "[2]", "value": 10.6, "unit": "%"}]}, {"smiles": "c1ccc(Cc2noc(CNC3CCc4ncnn4C3)n2)cc1", "note": "(centres undefined)", "values": [{"measurement": "Percent Effect", "setting": "[1]", "value": -0.932, "unit": "%"}, {"measurement": "Percent Effect", "setting": "[2]", "value": 2.15, "unit": "%"}]}, {"smiles": "CN1CCN(C(=O)CC2CCN(CCc3ccccn3)CC2)CC1", "values": [{"measurement": "Percent Effect", "setting": "[1]", "value": -2.94, "unit": "%"}, {"measurement": "Percent Effect", "setting": "[2]", "value": 8.24, "unit": "%"}]}, {"smiles": "Cc1nn(C)c(N(C)C)c1CNCC(O)c1ccccc1", "note": "(centres undefined)", "values": [{"measurement": "Percent Effect", "setting": "[1]", "value": -4.11, "unit": "%"}, {"measurement": "Percent Effect", "setting": "[2]", "value": -17.5, "unit": "%"}]}]}
